Experimental data published in PubChem BioAssay (Tox21).
Where “and” joins values, the source holds several entries; their conditions need not be identical. Equal entries are not always repeated. Records with an inconclusive call do not appear. A call without a number means that no potency is given here. The source holds several records for some structures; these can differ, active in one and inactive in another. Calls of active or inactive are those of the source. The call rests on the fitted dose curve; in most records, active means well fitted curve in the direction sought with a large enough effect in the repeat runs; inconclusive means weak or mixed curves; inactive means no such curve, though single readings can be large; an effect the other way counts as inactive or inconclusive.

Experiments:
[1] = A CellTox Green Cytotoxicity Assay to monitor cytotoxicity in HEK293 cells - 8 hour (AID 1224884); further: nearly all actives have a fitted effect of over 35% in size; further: potency means the concentration at half of the fitted maximal effect
How it was run: (§1)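 Real-time, in one plate: 600 HEK293 cells/well with dead-cell DNA dye, pinned compound after 5 h, 37 C incubation over 40 h; viable cells give no appreciable fluorescence.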

[2] = qHTS RealTime-Glo MT Cell Viability Assay in HepG2 cells - 16 hour (AID 1224885); further: nearly all actives have a fitted effect of over 50% in size
How it was run: (§2)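 HepG2 cells (600/well) were dispensed with RealTime-Glo reagents, incubated 5 h at 37 °C, then treated with compounds in DMSO for up to 40 h. Nonlytic NanoLuc luminescence reflecting viable cells was read at each stated time point.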

[3] = qHTS RealTime-Glo MT Cell Viability Assay in HEK293 cells - 24 hour (AID 1224886); further: nearly all actives have a fitted effect of over 50% in size; further: potency means the concentration at half of the fitted maximal effect; on activity change, negative = cytotoxicity: top concentration of the series differs between compounds
How it was run: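 HEK293 cells seeded with NanoLuc/prosubstrate reagent, rested 5 h at 37 C, then dosed and kept at 37 C up to 40 h. Nonlytic real-time luminescence from viable cells read at 0, 8, 16, 24, 32 and 40 h.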

[4] = qHTS RealTime-Glo MT Cell Viability Assay in HEK293 cells - 8 hour (AID 1224887); further: top concentration of the series differs between compounds; nearly all actives have a fitted effect of over 50% in size
How it was run: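 Kinetic, non-lysing viability readout. Seed HEK293 (600/well) with reagent, incubate 5 h at 37 C/5% CO2, pin 23 nL compound in DMSO, incubate at 37 C, read luminescence at 0, 8, 16, 24, 32, 40 h.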

[5] = A CellTox Green Cytotoxicity Assay to monitor cytotoxicity in HEK293 cells - 16 hour (AID 1224888); further: nearly all actives have a fitted effect of over 35% in size
How it was run: as §1

[6] = qHTS RealTime-Glo MT Cell Viability Assay in HepG2 cells - 0 hour (AID 1224889); further: nearly all actives have a fitted effect of over 50% in size
How it was run: as §2

[7] = qHTS assay to identify small molecule antagonists of the estrogen receptor alpha (ER-alpha) signaling pathway using the BG1 cell line in the presence of 0.1 nM 17-beta-estradiol - cell viability counter screen (AID 1259241); further: nearly all actives have a fitted effect of over 40% in size
How it was run: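 VM7Luc4E2 cells (endogenous ER-alpha, 4×ERE-luciferase), hormone-starved 5 days in charcoal-stripped FBS, were treated with compounds plus 0.1 nM 17beta-estradiol for 22 hr at 37C; viability read in same wells as CellTiter-Fluor live-cell protease fluorescence.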

[8] = qHTS assay to identify small molecule antagonists of the androgen receptor (AR) signaling pathway using the MDA cell line in the presence of 0.5 nM R1881 - cell viability counter screen (AID 1259242); further: nearly all actives have a fitted effect of over 45% in size
How it was run: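 Cells seeded at 3,000/well and allowed 5 hr at 37C, 0% CO2 before compound transfer and R1881 (0.5 nM final) addition; 16 hr later, live-cell protease fluorescence indicated cytotoxicity.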

[9] = A CellTox Green Cytotoxicity Assay to monitor cytotoxicity in HepG2 cells - 8 hour (AID 1224890); further: nearly all actives have a fitted effect of over 45% in size; further: potency means the concentration at half of the fitted maximal effect
How it was run: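 Cytotoxicity was tracked as dead-cell DNA fluorescence in HepG2 cells treated with test compounds at 37 C; each time-point value comes from one kinetic series spanning 0, 8, 16, 24, 32 and 40 h.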

[10] = molecular target: Androgen receptor (Homo sapiens) (UniProt P10275); assay: qHTS assay to identify small molecule antagonists of the androgen receptor (AR) signaling pathway using the MDA cell line in the presence of 0.5 nM R1881 (AID 1259243); further: nearly all actives have a fitted effect of over 50% in size; further: potency means the concentration at half of the fitted maximal effect
How it was run: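 Luminescence from an AR/GR-responsive MMTV-luciferase construct in MDA-kb2 breast carcinoma cells, read 30 min after ONE-Glo, following 16 hr co-treatment with compounds and 0.5 nM R1881.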

Androgen receptor (Homo sapiens), sequence (P10275 whole entry, looked up): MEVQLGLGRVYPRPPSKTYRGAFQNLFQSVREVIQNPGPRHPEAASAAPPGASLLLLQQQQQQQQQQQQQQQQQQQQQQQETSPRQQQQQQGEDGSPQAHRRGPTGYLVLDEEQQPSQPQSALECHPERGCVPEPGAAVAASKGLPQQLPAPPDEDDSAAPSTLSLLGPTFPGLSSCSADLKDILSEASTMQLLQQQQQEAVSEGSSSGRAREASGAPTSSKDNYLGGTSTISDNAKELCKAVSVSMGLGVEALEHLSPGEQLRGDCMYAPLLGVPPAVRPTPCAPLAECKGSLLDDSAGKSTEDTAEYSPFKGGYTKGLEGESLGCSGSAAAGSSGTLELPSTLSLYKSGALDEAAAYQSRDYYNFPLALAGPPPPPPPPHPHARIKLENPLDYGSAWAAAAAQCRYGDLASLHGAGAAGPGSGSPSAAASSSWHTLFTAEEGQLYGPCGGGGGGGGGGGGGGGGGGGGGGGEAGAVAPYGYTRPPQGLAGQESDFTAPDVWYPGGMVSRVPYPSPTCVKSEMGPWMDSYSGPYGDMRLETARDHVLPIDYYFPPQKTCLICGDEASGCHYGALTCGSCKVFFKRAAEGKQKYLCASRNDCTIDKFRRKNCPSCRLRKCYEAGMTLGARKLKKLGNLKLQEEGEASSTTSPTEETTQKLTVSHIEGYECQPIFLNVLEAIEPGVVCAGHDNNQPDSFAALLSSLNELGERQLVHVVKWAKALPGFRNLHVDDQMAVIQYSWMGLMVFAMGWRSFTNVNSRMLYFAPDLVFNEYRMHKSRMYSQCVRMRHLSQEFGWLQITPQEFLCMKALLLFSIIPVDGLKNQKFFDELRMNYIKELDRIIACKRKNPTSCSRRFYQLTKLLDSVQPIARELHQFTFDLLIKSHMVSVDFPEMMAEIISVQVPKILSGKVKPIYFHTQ

Row | Compound | Potency [1] | outcome [2] | Potency [3] | outcome [4] | Potency [5] | outcome [6] | Potency [7] | outcome [8] | Potency [9] | Potency [10] | activity change, negative = cytotoxicity [3]
1 | COC(=O)NS(=O)(=O)c1ccc(N)cc1 | inactive | inactive | inactive | inactive | inactive | inactive | inactive | inactive | – | – | –
2 | c1cc2c3c(cccc3c1)CC2 | inactive and 49 µM (active) | inactive | inactive | inactive | – | inactive | inactive | inactive | inactive | inactive | –
3 | CCCCCOC(=O)c1ccccc1C(=O)OCCCCC | inactive | inactive | inactive | inactive | inactive | inactive | inactive | inactive | – | – | –
4 | CN(C)N=O | inactive | inactive | inactive | inactive | inactive | inactive | inactive | inactive | – | – | –
5 | C=C(C)CCl | inactive | inactive | – | inactive | inactive | inactive | inactive | inactive | – | inactive | 6.36% [at 6.97 µM] (inactive)
6 | CCCCCCCCCCCC#N | inactive and 45.2 µM (active) | inactive | inactive | inactive | – | inactive | inactive | inactive | inactive and 40.3 µM (active) | – | –
7 | O=[N+]([O-])c1ccccc1 | inactive | inactive | inactive | inactive | inactive | inactive | inactive | inactive | – | – | –
8 | CC(C)OC(=O)Nc1ccccc1 | inactive | inactive | inactive | inactive | inactive | inactive | inactive | inactive | – | – | –
9 | C=CC(N)=O | inactive | inactive | inactive | inactive | inactive | inactive | inactive | inactive | – | – | –
10 | O=c1[nH]c(=O)[nH]c(=O)[nH]1 | inactive | inactive | inactive | inactive | inactive | inactive | inactive | inactive | – | inactive | –
11 | CC(C)OC(=O)Nc1cccc(Cl)c1 | inactive | inactive | inactive | – | inactive | inactive | inactive | inactive | inactive | – | –
12 | [N-]=[N+]=[N-] | inactive | inactive | inactive | inactive | inactive | inactive | inactive | inactive | – | 41.8 µM (active) and inactive | –
13 | Oc1ccccc1Cl | inactive | inactive | inactive | inactive | inactive | inactive | inactive | inactive | – | – | –
14 | O=S(=O)(c1ccc(O)cc1)c1ccc(O)cc1 | inactive | inactive | inactive | inactive | inactive | inactive | inactive | inactive | – | – | –
15 | CCOP(=S)(OCC)SCCSCC | inactive | inactive | inactive | inactive | inactive | inactive | inactive | inactive | – | – | –
16 | CCN(CC)c1ccccc1 | inactive | inactive | inactive | inactive | inactive | inactive | inactive | inactive | – | inactive | –
17 | CNC(=O)Oc1ccccc1OC(C)C | inactive | inactive | inactive | inactive | inactive | inactive | inactive | inactive | – | – | –
18 | C=CCO | inactive and 27.5 µM (active) | inactive | inactive | inactive | – | inactive | inactive | inactive | – | – | –
19 | CCCN(CCC)c1c([N+](=O)[O-])cc(C(F)(F)F)cc1[N+](=O)[O-] | 1.23 µM (active) and inactive | inactive | inactive | – | inactive | inactive | inactive | inactive | – | inactive | –
20 | CC(C)(C)C(O)(CCc1ccc(Cl)cc1)Cn1cncn1 (stereo not given) | inactive | inactive | 49.6 µM (active) and 54.9 µM (active) | – | inactive | inactive | inactive | inactive | – | – | –
21 | O=[N+]([O-])c1ccc([As](=O)(O)O)cc1 | inactive | inactive | inactive | inactive | inactive | inactive | inactive | inactive | – | – | –
22 | CC(C)N1C(=O)c2ccccc2NS1(=O)=O | inactive | inactive | inactive | inactive | inactive | inactive | inactive | inactive | – | – | –
23 | Cn1cc(-c2ccccc2)c(=O)c(-c2cccc(C(F)(F)F)c2)c1 | inactive | inactive | inactive | inactive | inactive | – | inactive | inactive | – | – | –
24 | CN(C)[C@@H]1C(=O)C(C(N)=O)=C(O)[C@@]2(O)C(=O)C3=C(O)c4c(O)cccc4[C@@](C)(O)[C@H]3C[C@@H]12 | inactive | inactive | inactive | inactive | inactive | inactive | inactive | inactive | – | – | –
25 | NCCc1ccc(O)cc1 | inactive | inactive | inactive | inactive | inactive | inactive | inactive | inactive | – | – | –
26 | c1ccc(-c2ccccc2)cc1 | inactive | inactive | inactive | inactive | inactive | inactive | inactive | inactive | – | inactive | –
27 | Cc1ccc(N)cc1Cl | inactive | inactive | inactive | inactive | inactive | inactive | inactive | inactive | – | – | –
28 | C1CC2OC2CC1C1CO1 (stereo not given) | inactive | inactive | inactive | inactive | inactive | inactive | inactive | inactive | – | – | –
29 | CC(C)=C[C@@H]1[C@@H](C(=O)OCc2coc(Cc3ccccc3)c2)C1(C)C | inactive | inactive | inactive | inactive | inactive | inactive | inactive | inactive | – | – | –
